The text below walks through data of PubChem BioAssay (NCATS).

Structures are written as SMILES. Results filed as inconclusive are left out. Active and inactive are the calls of the source. Calls come from the whole dose curve; as a rule, active = well fitted cell-killing curve with a large enough effect; inconclusive = small, poorly fitted or top-dose-only effect, or effect the other way; inactive = flat fitted curve, though single readings scatter.
% is set by controls: 0 for no effect and ±100 for the full control effect; potency is the fitted concentration of half-maximal effect.

This test deals with JEG-3. As to the kind of experiment: Primary qHTS to identify gynecologic anti-cancer compounds using libraries of approved drugs and bioactive compounds (AID 1345084). Note: nearly all actives have a fitted effect of over 55% in size. To be noted: Gynecologic cancer cell panel viability, ATPlite luminescence, 48 h; series mostly up to 57.5 µM; activity change, negative = cytotoxicity: at the top concentration. Summed up: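 Measured: luminescence after ATPlite addition (15 min, RT). Exposure: 48 h, 37 C, 5% CO2.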
In the case of `CCCCN(CC)c1nc(C)nc2c1c(C)cn2-c1c(C)cc(C)cc1C`, the “activity change, negative = cytotoxicity” value is -1.27% (inactive).

Regarding `COC(=O)Nc1nc2ccc(C(=O)C3CC3)cc2[nH]1`, the Potency was 7.94 µM (active).

With `Cc1nc2ccccc2n1Cc1ccc(Cl)cc1`, the “activity change, negative = cytotoxicity” value was 1.45% (inactive).

As to `S=c1[nH]c2ccccc2s1`, the “activity change, negative = cytotoxicity” value was -9.58% [at 116 µM] (inactive).

In the case of `CN1[C@@H]2CC[C@H]1CC(OC(c1ccccc1)c1ccccc1)C2` (some centres not stated), the “activity change, negative = cytotoxicity” value is 4.35% (inactive).

For `NC(=O)C(c1ccccc1)(c1ccccc1)[C@@H]1CCN(CCc2ccc3c(c2)CCO3)C1`, the “activity change, negative = cytotoxicity” value is -20.4% (inactive).

Take `COc1cc(CNC(=O)CCCC/C=C/C(C)C)ccc1O`: the “activity change, negative = cytotoxicity” value was -1.05% (inactive).

Turning to `O=c1[nH]c2ccccc2n1CCCN1CCN(C(c2ccccc2)c2ccccc2)CC1`, the “activity change, negative = cytotoxicity” value was -5.96% (inactive).

As to `O=C(Nc1ccc2c(c1)CCN(Cc1ncn[nH]1)C2)c1ccccc1-c1ccc(C(F)(F)F)cc1`, the “activity change, negative = cytotoxicity” value is 10.4% (inactive).

For `CCN(CC)CCCCNc1ncc2cc(-c3c(Cl)cccc3Cl)c(NC(=O)NC(C)(C)C)nc2n1`, the “activity change, negative = cytotoxicity” value is 5.54% (inactive).

Regarding `Cc1onc(-c2c(F)cccc2Cl)c1C(=O)N[C@@H]1C(=O)N2[C@@H]1SC(C)(C)[C@@H]2C(=O)O`, the “activity change, negative = cytotoxicity” value is 4.11% (inactive).

For the compound `CN1[C@@H]2CC[C@H]1CC(OC(=O)C(CO)c1ccccc1)C2` (some centres not stated), the “activity change, negative = cytotoxicity” value is 1.97% (inactive).
